# Results from ChEMBL document CHEMBL3988442, “University of Dundee, Small-Polar-MMV Screening Library” (2021).
# Among all 69,000 compounds or so, about 420 (0.61%) showed an effect of 50% or more. For the sample, strong results were picked, then their nearest neighbours and some compounds at random.
# Biological target: T1, Histidine--tRNA ligase (Leishmania infantum) (UniProt A4I591)
# T1 sequence (whole entry): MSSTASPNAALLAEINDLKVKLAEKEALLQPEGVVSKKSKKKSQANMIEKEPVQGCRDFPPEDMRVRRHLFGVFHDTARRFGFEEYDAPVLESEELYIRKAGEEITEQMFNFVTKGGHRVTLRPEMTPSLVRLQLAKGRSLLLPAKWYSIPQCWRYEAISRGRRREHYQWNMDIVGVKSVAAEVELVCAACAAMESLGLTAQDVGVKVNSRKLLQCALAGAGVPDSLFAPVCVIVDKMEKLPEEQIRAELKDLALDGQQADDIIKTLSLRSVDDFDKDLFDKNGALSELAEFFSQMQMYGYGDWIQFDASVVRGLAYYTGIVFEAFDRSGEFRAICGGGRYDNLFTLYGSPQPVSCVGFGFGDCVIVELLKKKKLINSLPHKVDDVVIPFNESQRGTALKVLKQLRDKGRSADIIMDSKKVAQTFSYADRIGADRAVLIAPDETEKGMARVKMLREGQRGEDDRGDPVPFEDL
# Assay: Leishmania infantum Histidine tRNA synthetase (LdHisRS)
# Format: functional
# Design: scale not given: in the data most compounds retested in dose-response had high values
# Conditions: 30 µM
row,SMILES,Percent Effect [%]
1,Cn1nc2c(cc1=O)CN(Cc1ccc(-n3cccn3)cc1)CC2,33.3
2,COc1cc(N2C[C@H]3CN(C(=O)c4cnccn4)C[C@H]3C2)ncn1,5.26
3,Cc1noc(C(C)Nc2ccc3c(c2)CCC3)n1 (configuration not stated),9.38
4,CCC1=N[C@@]2(CC[C@@H]3CN(CC(C)C)C[C@@H]32)C(=O)N1,11.1
5,CN(C)C(=O)CN1CCCC1c1cccc(Cc2ccccc2F)n1 (configuration not stated),55.7
6,O=C(c1ccc(F)cc1)N1C[C@@H]2OCCN(c3ncccn3)[C@@H]2C1,18.9
7,CCN1CCN(Cc2coc(-c3cccc(F)c3)n2)CC1,21.9
8,CCN1CC2(CCOCC2)c2cc(NS(=O)(=O)CC)ccc21,75.2
9,CN(C)C(=O)[C@H]1C[C@@H]2CN(c3ncccn3)C[C@H]1O2,22.2
10,COc1ccc(-n2cc(CCO)cn2)cc1C(N)=O,34.2
11,Cc1nnc(NC(=O)NCc2ccoc2)s1,7.69
12,CC(C)Cc1ccc(S(=O)(=O)Nc2ccc(=O)n(C)c2)cc1,91
13,Cc1cc(N2CCN(CC(=O)N(C)C)CC2)nc(-c2ccncc2)n1,51.4
14,O=C([C@@H]1C[C@@H]2CCN(C3CCOCC3)C[C@@H]2O1)N1CCOCC1,8.33
15,COc1ccc2c(c1)CC(NCc1cccc(NC(C)=O)c1)CC2 (configuration not stated),43.6
16,Cn1cc(Br)cc(NC(=O)CC(C)(C)C)c1=O,95
17,COCCc1ncc(-c2c(C#N)c(N)nc3c2CCc2[nH]ccc2-3)cn1,103
18,CC(CCc1ccccc1)NC(=O)CN1CCOCC1 (configuration not stated),1.49
19,CSc1nsc(SCC(=O)c2cc3c(cc2Cl)NC(=O)C3)n1,13.2

row,SMILES,Percent Effect [%]
1,Cc1cccc(N(CCC(N)=O)C(=O)c2cnccn2)c1,5
2,Cn1ncc2c1NC(=O)CC2c1ccccc1Br (configuration not stated),-2.5
3,Cc1cc(-c2nn(C)c(Cl)c2CN2CCOCC(O)C2)no1 (configuration not stated),15.2
4,Cc1cccc(CN2C[C@H]3OC(=O)N(CCCN4CCOCC4)[C@H]3C2)n1,22.3
5,CC(C)(C)c1cc(NC(=O)CN2CCn3c(nnc3C3CC3)C2)on1,1.79
6,O=C(c1cccnc1)N1CCN2C[C@H](OCc3ccccc3)C[C@H]2C1,2
7,COc1cccn(CC(=O)N(C)Cc2ccoc2)c1=O,47.6
8,Cc1nn(C)c(C)c1C1CCCN1Cc1nc(C)c2ccccc2n1 (configuration not stated),46
9,COCC1(CNC(=O)[C@@]23CNC[C@@H]2CN(C2CCCC2)C3)CC1,12.8
10,CCCN1C[C@H]2CC[C@@H]1CN(Cc1cccc(-n3cccn3)c1)C2,14.2
11,CN(Cc1ccc2c(c1)OCO2)C(=O)c1ccc(=O)n(C)c1,5.33
12,COc1ccc(-c2nc(CCNc3nnc(C)c(C)c3C#N)co2)cc1,57.1
13,COc1cccc(SCCCn2cnc3c(N)ncnc32)c1,4.08
14,CCn1nc2c(cc1=O)CN(CC1CCCCO1)CC2 (configuration not stated),0
15,O=C1N(Cc2ccccn2)C[C@H]2CN(S(=O)(=O)c3ccccc3)CCN12,24.3
16,N#Cc1cccc(CN2CC[C@@H]3CN(c4ncccn4)CCO[C@@H]3C2)c1,-0.901
17,CCC(C)NS(=O)(=O)c1ccc(/C=C\c2onc(C)c2NC(C)=O)cc1 (configuration not stated),5.48
18,CCCn1cc(NC(=O)c2cccc3cccnc23)ccc1=O,75.9
19,Cn1cccc1C(=O)N1C[C@@H]2CCCO[C@@H]2[C@H](N2CCOCC2)C1,17.5

row,SMILES,Percent Effect [%]
1,Cc1nccn1-c1nccnc1C1CCCN(C2CCCC2)C1 (configuration not stated),-4.2
2,Cc1csc([C@@H]2C[C@@H]3CCN(C(=O)c4cc(C)on4)C[C@H]3O2)n1,18.4
3,Cc1noc(C)c1CNc1cccc(C(=O)N(C)c2ccccc2)c1,-0.855
4,C1CC(CN2C[C@H]3CC[C@@H]2CN(Cc2noc(C4CCCC4)n2)C3)C1,8.51
5,COc1ccc(C(C)C)cc1C1CC(=O)NCc2nc(N(C)C)sc21 (configuration not stated),31.2
6,CN(CCCOc1ccccc1Cl)C(=O)CN1CCNC1=O,24.8
7,CN(C)C(=O)[C@@H]1CCO[C@@H]2CCN(c3ncccn3)C[C@@H]21,0
8,O=C(c1ccco1)N1C[C@@H]2OCCN(CCN3CCCC3)[C@@H]2C1,6.01
9,O=C(c1cnccn1)N1CCN2C[C@H](OCC3CC3)C[C@H]2C1,15.1
10,Cn1ccc(NC(=O)CN2C[C@H]3CC[C@@H]2CN(Cc2ccccn2)C3)n1,0
11,O=C(NCc1ccco1)[C@H]1COC[C@H]2CN(Cc3ccccn3)C[C@H]21,14
12,NC[C@H]1CC[C@H](C(NC(=O)c2ccccn2)c2ccccn2)CC1 (some centres not stated),22.9
13,NC[C@H]1CC[C@H](C(NC(=O)c2ccccc2)c2ccccn2)CC1 (some centres not stated),22.9
14,Cc1noc(C(C)Nc2ccc(N3CCOCC3)cc2C)n1 (configuration not stated),63
15,COCCC(=O)N1C[C@H]2CCC[C@@]2(COC)C1,5.77
16,Fc1cnc(N2C[C@H]3CCC[C@@]3(COc3ccccn3)C2)nc1,0
17,Cc1cc(CN2CCc3nn(C(C)C)c(=O)cc3C2)no1,26.9
18,CSc1nc(N)cc(N2C[C@@H]3CC[C@H](C2)N(Cc2cscn2)C3=O)n1,11
19,Cc1oncc1C(=O)N1CC[C@H]2C[C@H](c3ccncn3)O[C@@H]2C1,7.27
